Compound activity from PubChem BioAssay.
WT yeast gro inh: growth inhibition of WT yeast, mitochondrial fusion screen. mitochondrial fusion phenotypic screen, WT strain. 190,000 compounds, 2.1% hits. inhibition, % at 10 µM; in the data active = inhibition above about 58%; tested in S. cerevisiae
TPT1 inhibitor: blocks Candida albicans tRNA 2'-phosphotransferase; recombinant caTPT1, FP RNA substrate dephosphorylation; inhibition, % at 5 µM; 300,000 compounds, 0.81% hits;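 active = inhibition above the mean of all tested compounds plus 3 SD, set per screening campaign, cut at about 24% in these data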;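 note: plate controls were DMSO alone for no effect and ferristatin control at 100 nM for full effect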
Rtt109 Vps75: inhibitors of Candida albicans Rtt109/Vps75 histone acetyltransferase; Q5AAJ8; purified Rtt109/Vps75, ThioGlo CoA-SH fluorescence, 4 h; inhibition, % at 34.9 µM; 330,000 compounds, 0.16% hits; AID 540336;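 active = inhibition of at least 50% in every replicate; inconclusive = best replicate reaches 50% inhibition but some replicates fall short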
Target sequence (Q5AAJ8 whole entry, looked up): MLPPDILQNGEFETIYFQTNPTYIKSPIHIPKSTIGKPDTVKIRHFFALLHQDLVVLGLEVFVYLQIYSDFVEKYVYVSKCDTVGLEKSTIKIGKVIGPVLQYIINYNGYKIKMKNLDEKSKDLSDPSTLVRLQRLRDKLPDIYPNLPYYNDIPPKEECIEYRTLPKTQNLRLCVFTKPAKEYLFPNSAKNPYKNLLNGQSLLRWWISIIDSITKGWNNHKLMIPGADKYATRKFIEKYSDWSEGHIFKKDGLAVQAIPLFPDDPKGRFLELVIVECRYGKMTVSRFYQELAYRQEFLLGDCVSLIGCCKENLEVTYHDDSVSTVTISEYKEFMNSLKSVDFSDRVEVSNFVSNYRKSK
Platelet DG rel: modulates dense granule release in human platelets. human platelet-rich plasma, SFLLRN dense granule ATP release, luminescence. inhibition, %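 (compounds screened at 7.5 µM in platelet-rich plasma)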. 300,000 compounds, 0.22% hits. AID 1663;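 active = mean replicate score, as percent of positive control, at or above 50; inconclusive = mean below 50 but at least one replicate at or above 50; inactive = mean and every replicate below 50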
PHOSPHO1 block: PHOSPHO1 (human) inhibition; inhibition, % at 13.3 µM; 290,000 compounds, 1.1% hits; Q8TCT1; recombinant PHOSPHO1, absorbance phosphatase assay; AID 1565; in the data active = inhibition above about 60%
Target sequence (Q8TCT1 whole entry, looked up): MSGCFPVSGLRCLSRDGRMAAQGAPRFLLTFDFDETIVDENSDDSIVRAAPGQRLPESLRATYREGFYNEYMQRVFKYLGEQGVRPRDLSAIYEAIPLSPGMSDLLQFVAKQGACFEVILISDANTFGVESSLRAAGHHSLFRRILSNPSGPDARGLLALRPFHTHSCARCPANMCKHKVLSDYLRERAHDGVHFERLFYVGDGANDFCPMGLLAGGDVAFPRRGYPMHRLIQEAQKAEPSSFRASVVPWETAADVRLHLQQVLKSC
SKKanGAS inh: blocks kanamycin growth of S. pyogenes SKKanGAS strain; BacTiter-Glo, 6 h; inhibition, % at 7.5 µM; 300,000 compounds, 1.3% hits;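 active = mean replicate score, as percent of positive control median, at least 50; inconclusive = mean below 50 but one replicate at or above 50; inactive = mean and every replicate below 50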;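 note: strain carries kanamycin resistance gene driven by streptokinase promoter and grows in 40 µg/ml kanamycin; loss of luminescence reflects streptokinase promoter inhibition or plain growth inhibition; 0% = median of DMSO wells and 100% = positive control at its reference dose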
Starred values were filed as active, the others as inactive. In the library only some 3.9% were active in any assay of this set; here they are far more common.

For Cc1cc(C)n2cc(CSc3nnc(-c4ccccc4)o3)nc2n1 the results were WT yeast gro inh -7, TPT1 inhibitor 2, Rtt109 Vps75 12, Platelet DG rel -19, PHOSPHO1 block 78* and SKKanGAS inh -1.
Screening CCOC(=O)C1=C(C)N(c2ccccc2)C(=O)/C1=C\c1ccc(O)c(OC)c1 returned TPT1 inhibitor -3, Rtt109 Vps75 21, Platelet DG rel 1, PHOSPHO1 block -11 and SKKanGAS inh 4.
For CCOc1ccccc1NS(=O)(=O)c1ccc2oc(=O)ccc2c1 the results were TPT1 inhibitor 0, Rtt109 Vps75 3, Platelet DG rel 0 and SKKanGAS inh 8.
COc1ccccc1CNC(=O)/C(C#N)=C/c1ccc(OC)c(OC)c1OC was read as TPT1 inhibitor 0, Rtt109 Vps75 3, Platelet DG rel 3, PHOSPHO1 block 2 and SKKanGAS inh -9.
`CC(C)(C)n1nc2c(c1NC(=O)Cc1cccc3ccccc13)CS(=O)C2` (stereo not drawn) gave WT yeast gro inh -8, TPT1 inhibitor 3, Rtt109 Vps75 -2, Platelet DG rel 14, PHOSPHO1 block 63* and SKKanGAS inh 10.
Screening Cc1ccc(C(=O)NC(=S)NNS(=O)(=O)c2ccccc2)cc1 returned WT yeast gro inh 23, TPT1 inhibitor -2, Rtt109 Vps75 7, Platelet DG rel 5, PHOSPHO1 block 62* and SKKanGAS inh -5.
Cc1c(C(=O)Nc2ccccc2[N+](=O)[O-])csc1-c1ccccc1 was read as WT yeast gro inh 74*, TPT1 inhibitor -1, Rtt109 Vps75 -4, Platelet DG rel 2, PHOSPHO1 block -9 and SKKanGAS inh -1.
Screening COc1ccc(C(CNC(=O)CN(C)S(=O)(=O)c2ccc(C)cc2)N2CCCC2)cc1 (stereo not drawn) returned Rtt109 Vps75 -1.
Cc1nc2ccccc2c(=O)n1NC(=O)c1ccccc1Cl was read as WT yeast gro inh 74*, TPT1 inhibitor 1, Rtt109 Vps75 -2, Platelet DG rel -4, PHOSPHO1 block 34 and SKKanGAS inh -11.
`Cc1cc2oc(=O)cc(CN3CCN(C/C=C/c4ccccc4)CC3)c2cc1O` gave WT yeast gro inh 9, TPT1 inhibitor 3, Rtt109 Vps75 -6, Platelet DG rel 4, PHOSPHO1 block 24 and SKKanGAS inh 7.
Screening Cc1cc(=O)cc(C)n1-c1ccccc1Br returned TPT1 inhibitor -1, Rtt109 Vps75 2, Platelet DG rel 3, PHOSPHO1 block 39 and SKKanGAS inh 2.
For O=C(O)c1ccc(CSc2nc(-c3ccc(Cl)cc3)cc(C(F)(F)F)n2)cc1 the results were WT yeast gro inh -5, TPT1 inhibitor 0, Rtt109 Vps75 29, Platelet DG rel -7, PHOSPHO1 block 24 and SKKanGAS inh 52*.
For Cc1cc(C)cc(C(=O)NCC(=O)NNC(=O)CSc2ccccc2F)c1 the results were Rtt109 Vps75 1.
`O=C(CCC1N=C2c3ccccc3N=C(SCc3cccc(Cl)c3)N2C1=O)NCc1ccco1` (stereo not drawn) gave WT yeast gro inh 59*, TPT1 inhibitor -2, Rtt109 Vps75 -18, Platelet DG rel -2, PHOSPHO1 block 31 and SKKanGAS inh 9.
`COc1ccc(S(=O)(=O)Oc2ccc3ccccc3c2)cc1` gave WT yeast gro inh 60*, TPT1 inhibitor -1, Rtt109 Vps75 -2, Platelet DG rel 0, PHOSPHO1 block -4 and SKKanGAS inh -1.
O=C(CCN1C(=O)NC2(CCCC2)C1=O)Nc1ccc(-c2nc3ccccc3s2)cc1 was read as Rtt109 Vps75 3.
For O=C(Oc1cccc2ccccc12)c1ccccc1 the results were Rtt109 Vps75 -14.
For O=C(O)c1ccccc1NC(=S)NC(=O)c1sc2ccccc2c1Cl the results were WT yeast gro inh 3, TPT1 inhibitor 0, Rtt109 Vps75 6, Platelet DG rel -1 and PHOSPHO1 block 42.
For N/C(=N\OC(=O)Cc1ccc(-c2ccccc2)cc1)c1ccccn1 the results were WT yeast gro inh 62*, TPT1 inhibitor 0, Rtt109 Vps75 2, Platelet DG rel -2, PHOSPHO1 block 3 and SKKanGAS inh 6.
Clc1ccc2c(N/N=C/c3ccc(Br)cc3)ccnc2c1 was read as WT yeast gro inh 99*, TPT1 inhibitor 2, Rtt109 Vps75 1, Platelet DG rel -3, PHOSPHO1 block -14 and SKKanGAS inh 113*.
Screening O=C(NCc1cccs1)Nc1cccs1 returned WT yeast gro inh -4, TPT1 inhibitor -6, Rtt109 Vps75 4, Platelet DG rel 3, PHOSPHO1 block 68* and SKKanGAS inh 4.
`c1ccc(CCNc2nc(-c3cccnc3)cs2)cc1` gave WT yeast gro inh 1, TPT1 inhibitor 1, Rtt109 Vps75 -14, Platelet DG rel 0, PHOSPHO1 block 17 and SKKanGAS inh 16.
Cc1cc(C)cc(N(C(=O)c2ccccn2)C(C(=O)NC2CCCCC2)c2ccncc2)c1 (stereo not drawn) was read as Rtt109 Vps75 -10, Platelet DG rel 8, PHOSPHO1 block 27 and SKKanGAS inh 0.
N#CC1=C2SCN(c3ccccc3)CN2C(=O)CC1c1cccs1 (stereo not drawn) was read as WT yeast gro inh 5, TPT1 inhibitor 4, Rtt109 Vps75 3, Platelet DG rel -8, PHOSPHO1 block 81* and SKKanGAS inh 18.
Screening CC1=CC(C)(C)N(C(=O)CCl)c2cc(C)ccc21 returned WT yeast gro inh -29, TPT1 inhibitor -3, Rtt109 Vps75 -4, Platelet DG rel 2 and PHOSPHO1 block 30.
Screening COc1ccc(Nc2nc(C(=O)N3CCc4cc(OC)c(OC)cc4C3)cs2)cc1 returned TPT1 inhibitor 1, Platelet DG rel -7, PHOSPHO1 block 38 and SKKanGAS inh -3.
For O=C(NCCCc1ccccc1)Nc1cccc(Cl)c1 the results were WT yeast gro inh 77*, TPT1 inhibitor 0, Rtt109 Vps75 -1, Platelet DG rel -5, PHOSPHO1 block -1 and SKKanGAS inh -10.
Screening COc1ccccc1Nc1ncnc2nc[nH]c12 returned WT yeast gro inh 70*, TPT1 inhibitor 0, Rtt109 Vps75 -2, Platelet DG rel 0, PHOSPHO1 block -1 and SKKanGAS inh -7.
For Cc1cccc(C(=O)n2c(=S)nc3ccccn32)c1 the results were WT yeast gro inh 13, TPT1 inhibitor 0, Rtt109 Vps75 20, Platelet DG rel 24, PHOSPHO1 block 85* and SKKanGAS inh 4.
For O=C(CSc1nc2ccccc2s1)N/N=C/c1cc([N+](=O)[O-])ccc1O the results were TPT1 inhibitor -2, Rtt109 Vps75 0, Platelet DG rel 1, PHOSPHO1 block 28 and SKKanGAS inh 91*.
